This note sets out measurements from PubChem BioAssay (NCATS).

In one experiment the test system is MCC-26. Briefly: qHTS assay to identify novel small-molecules to repurpose for Merkel cell carcinoma treatment (AID 1296009). Note: nearly all actives have a fitted effect of over 60% in size. The following applies: MCC and control cell lines, CellTiter-Glo viability, 72 h; series mostly up to 46 µM. In a few lines:
(§1)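 CellTiter-Glo luminescence after 72 hr compound exposure at 37 degree celsius gave cell viability. Libraries NPC and MIPE were run as 8- and 11-point dose responses; RLUs normalized to DMSO (negative) and no-cell (cytotoxicity) controls.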

The subject of another experiment is MKL-1. Described as above. To be noted: MCC and control cell lines, CellTiter-Glo viability, 72 h; series mostly up to 46 µM. In a few lines:
as §1
In general terms: Cellular ATP, detected with luciferase, serves as a proxy for viable cell number.

Another experiment has as its system MKL-2. The experiment is described as above. The following applies: MCC and control cell lines, CellTiter-Glo viability, 72 h; series mostly up to 46 µM. In a few lines: as §1
For another experiment, the system named is UISO. The description is as above. To be noted: MCC and control cell lines, CellTiter-Glo viability, 72 h; series mostly up to 46 µM. The essentials:
as §1

Another experiment deals with WaGa. Described as above. To be noted: MCC and control cell lines, CellTiter-Glo viability, 72 h; series mostly up to 46 µM. In a few lines:
as §1

Another experiment relates to MCC-13. The experiment is described as above. To be noted: MCC and control cell lines, CellTiter-Glo viability, 72 h; series mostly up to 46 µM. In a few lines:
as §1

In another experiment the test system is C33A. Briefly: Primary qHTS to identify gynecologic anti-cancer compounds using libraries of approved drugs and bioactive compounds (AID 1345084). Note: nearly all actives have a fitted effect of over 55% in size. To be noted: Gynecologic cancer cell panel viability, ATPlite luminescence, 48 h; series mostly up to 57.5 µM. The essentials: (§2)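 Cells, 1,000 per well, plated 16 h, then exposed 48 h at 37 C to compounds. Viability by ATPlite luminescence after 15 min at room temperature.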
Background: qHTS replaces the single test concentration by a dilution series.

Another experiment concerns CASKI. The experiment is described as above. The following applies: Gynecologic cancer cell panel viability, ATPlite luminescence, 48 h; series mostly up to 57.5 µM. The essentials: as §2
A further experiment deals with NIH3T3. Briefly: qHTS assay to identify novel small-molecules to repurpose for Merkel cell carcinoma treatment (AID 1296009). Note: nearly all actives have a fitted effect of over 60% in size. The following applies: MCC and control cell lines, CellTiter-Glo viability, 72 h; at 44.8 µM (top of the series) unless noted. The essentials: as §1

Each structure is given as a SMILES string. Results filed as inconclusive are left out. Calls of active or inactive are those of the source. Calls come from the whole dose curve; as a rule, active = well fitted curve in the direction sought with a large enough effect; inconclusive = small, poorly fitted or top-dose-only effect, or another doubt; inactive = no such curve, though single readings can be large; an effect the other way counts as inactive or inconclusive.
Potency is the fitted concentration of half-maximal effect.

As to `N#CC(=C(N)Sc1ccc(N)cc1)c1ccccc1C(F)(F)F`, the Potency result in the experiment on MCC-26, with MKL-1, in the experiment with MKL-2, with UISO and in the experiment with WaGa was “inactive” throughout.

Consider `NC(=NCCCCCCN=C(N)N=C(N)Nc1ccc(Cl)cc1)N=C(N)Nc1ccc(Cl)cc1`, for which the Potency result in the experiment on MCC-26 is “inactive”. For the same compound, the Potency in the experiment with MKL-2 is 11.8 µM (active).

As for `Cc1cc(C(=O)NOCCO)c(Nc2ccc(I)cc2F)n(C)c1=O`, the Potency result in the experiment with MCC-26, with MKL-1, with MKL-2, in the experiment on UISO and in the experiment with WaGa was “inactive” each time.

As for `C[C@@]12C(=O)OC(=O)[C@@]1(C)C1CCC2O1`, the Potency with MCC-26 is 6.62 µM (active); in the experiment on MKL-2, 4.18 µM (active); with WaGa, 2.96 µM (active).

For `COc1ccc(S(=O)(=O)Nc2cccnc2Nc2ccc(O)cc2)cc1`, the Potency was 3.72 µM (active) in the experiment on MCC-13 and 8.91 µM (active) with C33A.

For the compound `Oc1ccc([C@@H]2Oc3ccc(O)cc3[C@@H]3CCC[C@@H]32)cc1`, the Potency result in the experiment on MCC-26 and in the experiment on C33A was “inactive” each time. Also, the Potency in the experiment with UISO is 18.7 µM (active).

In the case of `CC(C)n1cnc2c(NCCc3ccc(O)cc3)nc(-c3csc4ccccc34)nc21`, the Potency entry in the experiment with MCC-13, with WaGa, with C33A and in the experiment with CASKI was “inactive” in each case.

With `CC(=O)NCC(=O)N1[C@H]2CC[C@H]1c1cc(Nc3ncc(C(F)(F)F)c(NC4CCC4)n3)ccc12`, the Potency with MCC-26 was 3.72 µM (active); with MKL-1, 0.209 µM (active); with MKL-2, 23.5 µM (active); with UISO it was 7.43 µM (active); in the experiment on WaGa, 0.264 µM (active).

Consider `C=CCNC1=C2C[C@@H](C)C[C@H](OC)[C@@H](O)[C@@H](C)C=C(C)[C@H](OC(N)=O)[C@@H](OC)C=CC=C(C)C(=O)NC(=CC1=O)C2=O`, for which the results for the Potency with MCC-13, in the experiment on UISO and in the experiment with WaGa were 3.72 µM (active), 1.48 µM (active) and 1.66 µM (active), respectively.

On to `CCc1c(O)cc(O)c(C(=O)c2ccc(OCCN3CCOCC3)c(OC)c2)c1CC(=O)N(CCOC)CCOC`, for which the Potency entry in the experiment on MCC-13 is “inactive”. Moreover, the Potency with UISO is 1.48 µM (active).

For `N#Cc1ccc(COC[C@H]2O[C@@H](n3c(NCc4ccc(Cl)c(Cl)c4)nc4c(N)ncnc43)[C@@H](O)[C@@H]2O)cc1`, the Potency result in the experiment with MCC-26 was “inactive”.

Take `CC(C)Oc1ccc(C(=O)N[C@H](CNC(=O)CN(C)C)Cc2ccc(-c3cn4cccc([C@H](C)O)c4n3)cc2)cc1Cl`: the Potency entry in the experiment on MCC-26, in the experiment with MKL-1 and in the experiment on MKL-2 was “inactive” each time.

For `Cn1cnc2c(F)c(Nc3ccc(Br)cc3F)c(C(=O)NOCCO)cc21`, the Potency result with MCC-26, with MKL-1, in the experiment with MKL-2, in the experiment on UISO, with WaGa and with C33A was “inactive” each time. The Potency result in the experiment with CASKI is “inactive”.

With `C=CC[C@@H]1C=C(C)C[C@H](C)C[C@H](OC)[C@H]2O[C@@](O)(C(=O)C(=O)N3CCCC[C@H]3C(=O)O[C@H](C(C)=C[C@@H]3CC[C@H](O)[C@H](OC)C3)[C@@H](C)[C@@H](O)CC1=O)[C@@H](C)C[C@@H]2OC`, the Potency result with MCC-26 is “inactive”. For the same compound, in the experiment with NIH3T3, the result was inactive.

Consider `FC(F)c1nc2ccccc2n1-c1nc(N2CCOCC2)nc(N2CCOCC2)n1`, for which, in the experiment on MCC-13, the Potency result is “inactive”. The Potency in the experiment with CASKI is 2.24 µM (active).

In the case of `N=c1ccn2c(n1)O[C@H]1[C@@H](O)[C@@H](CO)O[C@H]12`, the Potency entry in the experiment on MCC-26 is “inactive”. Further, the Potency was 0.526 µM (active) in the experiment with UISO and 2.09 µM (active) in the experiment with WaGa.

On to `CN1CCc2c(c3ccccc3n2Cc2ccc(C(=O)NO)cc2)C1`, for which the Potency result with MCC-13, in the experiment on C33A and in the experiment on CASKI was “inactive” throughout. Moreover, the Potency in the experiment on WaGa was 20.9 µM (active).

As for `COc1cc2ncnc(Nc3cccc(Br)c3)c2cc1OC`, the Potency entry in the experiment with MCC-26, in the experiment on MKL-1 and with WaGa was “inactive” in each case.

For `CC1=C(C(=O)Nc2cc3cn[nH]c3cc2F)C(c2ccc(Cl)cc2F)N=C(c2ccnc(Cl)c2)N1` (stereo unspecified), the Potency result in the experiment with MCC-26 and in the experiment on CASKI was “inactive” in each case. The figures for the Potency in the experiment with MKL-2 and in the experiment with WaGa were 20.9 µM (active) and 10.5 µM (active), respectively.

On to `O=C(Nc1nnc(-c2ccco2)o1)c1cc(-c2ccccc2)nc2ccccc12`, for which the Potency result in the experiment on MCC-26 was “inactive”.

In the case of `CC(C)(C)c1nc2c3cc[nH]c(=O)c3c3cc(F)ccc3c2[nH]1`, the Potency result with MCC-26, with MKL-1, in the experiment on MKL-2 and with WaGa was “inactive” throughout.

Turning to `C=Cc1c(C)c2cc3nc(cc4[nH]c(cc5nc(cc1[nH]2)C(C)=C5CCC(=O)O)c(CCC(=O)OC)c4C)[C@@]1(C)C3=CC=C(C(=O)OC)[C@H]1C(=O)OC`, the Potency was 2.96 µM (active) in the experiment on MCC-26, 0.0469 µM (active) in the experiment with MKL-1, 0.0418 µM (active) in the experiment with MKL-2 and 0.469 µM (active) in the experiment with UISO.

As for `C[C@H](NCc1ccc(OCc2cccc(F)c2)cc1)C(N)=O`, the Potency in the experiment on MCC-26 was 20.9 µM (active); in the experiment on MKL-1, 10.5 µM (active); in the experiment with UISO, 16.6 µM (active); in the experiment on WaGa, 18.7 µM (active).

Turning to `CC(C)[C@H](CO)Nc1nc(Nc2cccc(Cl)c2)c2ncn(C(C)C)c2n1`, the Potency entry in the experiment on MCC-26 was “inactive”.

As to `Nc1nc(=O)n([C@H]2C[C@H](O)[C@@H](CO)O2)cc1F`, the Potency entry in the experiment on MCC-26 and in the experiment with MKL-2 was “inactive” in each case. In addition, the Potency is 0.209 µM (active) in the experiment with UISO and 0.0935 µM (active) in the experiment on WaGa.
